Inconclusive results are not listed. Entries that show only a call come without a potency. The source made the active and inactive calls. Calls follow the shape of the dose curve; as a rule, active = well fitted activation curve with a large enough effect in the repeat runs; inconclusive = weak or mixed curves; inactive = no such curve, though single readings can be large or run the other way. Positions of bridges follow the written chain, without caps; N, C: chain ends. Non-standard residues stand in square brackets, D forms with d. Residues, ends and D or L forms follow the SMILES beside them. *: point of attachment. Dab(CH2SO3H) = N[C@@H](CCNCS(=O)(=O)O)C(=O)O; X3 = CC[C@@H](C)CCCCC(=O)*; Dab = NCC[C@H](N)C(=O)O
molecular target: Nuclear receptor subfamily 1 group I member 2 (Homo sapiens) (UniProt O75469); assay: CYP3A4 induction through human pregnane X receptor (PXR) by small molecules, qHTS assay (AID 1346984); conditions: DPX-2 HepG2 PXR, CYP3A4-luciferin luminescence, 24 h; series mostly up to 46.1 µM; also: nearly all actives have a fitted effect of over 40% in size
Excerpt: National Center for Advancing Translational Sciences [NCATS]
NIH Chemical Genomics Center [NCGC]
U.S. Environmental Protection Agency [EPA]
National Institutes of Environmental Health Sciences [NIEHS]
National Toxicology Program [NTP]
The Pregnane X receptor (PXR), a ligand activated nuclear receptor plays a critical role in the regulation of genes involved in drug metabolism and transporters. Activation of PXR is responsible for unwanted adverse drug reactions. PXR binds xenobiotics and when compounds interact with PXR enhances the expression of CYP3A genes. Identifying the compounds with the potential for PXR activation and CYP3A4 induction can be of importance in improving the efficacy of drugs with less toxicity and avoiding drug-drug interactions.
DPX-2 (Puracyp, Inc.) cell lines, used for screening against human PXR activation has HepG2 cells co-transfected with a PXR response element and a luciferase construct containing CYP3A4 promoter. Increase in luciferase activity can be used to identify the compounds that cause the induction of CYP3A4.
DPX-2 cells were dispensed at 2,000 cells per well in 5uL of assay medium into white, solid-bottom 1536-well plates using a Multidrop Combi dispenser (Thermo Scientific). The assay plates were incubated at 37C for 5hr before transferring 23nL of test compounds dissolved in DMSO and positive control via Pintool station (Wako). The assay plates were incubated at 37C for 24hr. After 24hr compound treatment, 1uL of 3uM (final concentration) P450 substrate (P450-Glo CYP3A4 screening system with Luciferin-IPA, Promega) was added by a Flying Reagent Dispenser (FRD, Aurora Discovery). The assay plates were incubated for 3hr at 37C. Then 5ul One-Glo assay reagent (Promega) was added to each plate by an FRD and following 30 min incubation at room temperature, luciferase activity was quantified on a ViewLux plate reader (Perkin Elmer).

Compound | Potency
CS(=O)(=O)c1ccc([C@@H](O)[C@@H](COC(=O)CN)NC(=O)C(Cl)Cl)cc1 | inactive
CO/N=C(\C(=O)N[C@@H]1C(=O)N2C(C(=O)[O-])=C(C[n+]3cccc4c3CCC4)CS[C@H]12)c1csc(N)n1 | inactive
C=CC[N+]1([C@H]2C[C@H]3[C@@H]4CC[C@H]5C[C@H](O)[C@@H](N6CCOCC6)C[C@]5(C)[C@H]4CC[C@]3(C)[C@H]2OC(C)=O)CCCC1 | inactive
Oc1ccc(Cl)c2c1CCC2 | inactive
CC[C@@H](C)CCCCC(=O)N[C@@H](CCNCS(=O)(=O)O)C(=O)N[C@H](C(=O)N[C@@H](CCNCS(=O)(=O)O)C(=O)N[C@H]1CCNC(=O)[C@H]([C@@H](C)O)NC(=O)[C@H](CCNCS(=O)(=O)O)NC(=O)[C@H](CCNCS(=O)(=O)O)NC(=O)[C@H](CC(C)C)NC(=O)[C@@H](CC(C)C)NC(=O)[C@H](CCNCS(=O)(=O)O)NC1=O)[C@@H](C)O (X3-[Dab(CH2SO3H)]T[Dab(CH2SO3H)][Dab][Dab(CH2SO3H)][dL]L[Dab(CH2SO3H)][Dab(CH2SO3H)]T; lactam 4-C) | inactive
CNC(=O)C[C@@H](N)C(=O)N[C@@H](C(=O)N[C@@H]1C(=O)N2[C@@H]1SC(C)(C)[C@@H]2C(=O)O)c1ccc(O)cc1 | inactive
COc1ccc(/C=C/C(=O)O)cc1 | inactive
N[C@H](C(=O)O)[C@@H]1CC(Cl)=NO1 | inactive
O=C1c2ccccc2C(=O)C1c1ccc(F)cc1 | inactive
C=C1C(CCl)(CCl)C2(Cl)C(Cl)C(Cl)C1(Cl)C2(Cl)Cl (stereo not given) | inactive
Cc1cc(N)c2ccccc2[n+]1CCCCCCCCCC[n+]1c(C)cc(N)c2ccccc21 | inactive
C=CCN1C(=O)C(CC(C)C)NC1=S (stereo not given) | inactive
CC(=O)OCC(=O)[C@@]1(O)CC[C@H]2[C@@H]3C[C@H](C)C4=CC(=O)C=C[C@]4(C)[C@H]3[C@@H](O)C[C@@]21C | inactive
OCCCNc1ccccc1 | inactive
C[C@@H]1C[C@H]2[C@@H]3C[C@H](F)C4=CC(=O)C=C[C@]4(C)[C@@]3(Cl)[C@@H](O)C[C@]2(C)[C@H]1C(=O)COC(=O)C(C)(C)C | inactive
CN(C/C=C/c1ccccc1)Cc1cccc2ccccc12 | inactive
Cc1ncc(C[n+]2csc(CCOP(=O)(O)O)c2C)c(N)n1 | inactive
CC(C)(C)C(=O)OCC(=O)[C@H]1CC[C@H]2[C@@H]3CCC4=CC(=O)CC[C@]4(C)[C@H]3CC[C@]12C | inactive
CC12CCC(C1)C(C)(C)C2=O (stereo not given) | inactive
CCc1cn([C@H]2C[C@H](O)[C@@H](CO)O2)c(=O)[nH]c1=O | inactive

Compound | Potency
CSCCC(N)C(=O)O (stereo not given) | inactive
O=P(O)(O)OP(=O)(O)OP(=O)(O)O | inactive
CC(C)C[C@@H](NC(=O)[C@@H](O)[C@H](N)Cc1ccccc1)C(=O)O | inactive
O=S(=O)(O)CC(S)CS (stereo not given) | inactive
COc1cc2c(cc1OC)[C@@H](Cc1cc(OC)c(OC)c(OC)c1)[N+](C)(CCCOC(=O)CC/C=C/CCC(=O)OCCC[N+]1(C)CCc3cc(OC)c(OC)cc3[C@H]1Cc1cc(OC)c(OC)c(OC)c1)CC2 (stereo not given in full) | inactive
CC1CCCCN1CCCOC(=O)c1ccccc1 (stereo not given) | inactive
CN(C)CCc1c[nH]c2ccc(Cn3cncn3)cc12 | inactive
C[C@@H]1O[C@@H]1P(=O)(O)O | inactive
CNC(=O)OCc1cccc(COC(=O)NC)n1 | inactive
CC(=O)NC[C@H]1CN(c2ccc(N3CCOCC3)c(F)c2)C(=O)O1 | inactive
CCCCCCCCCCCCCCCCC(C(=O)O)C(O)(CC(=O)O)C(=O)O (stereo not given) | inactive
COc1c(O)cc2c(c1O)[C@@H]1O[C@H](CO)[C@@H](O)[C@H](O)[C@H]1OC2=O | inactive
CCCCC[C@H](O)/C=C/[C@@H]1[C@@H](C/C=C\CCCC(=O)O)[C@@H](O)C[C@H]1O | inactive
C[S+](CC[C@H](N)C(=O)O)C[C@H]1O[C@@H](n2cnc3c(N)ncnc32)[C@H](O)[C@@H]1O (stereo not given in full) | inactive
CC/C(=C(/CC)c1ccc(OP(=O)(O)O)cc1)c1ccc(OP(=O)(O)O)cc1 | inactive
CCCCCN=C(N)N/N=C/c1c[nH]c2ccc(OC)cc12 | inactive
NC(=O)[C@@H]1C[C@]2(NC(=O)NC2=O)c2cc(F)ccc2O1 | inactive
COC1=C(OC)C(=O)C(C/C=C(\C)CC/C=C(\C)CC/C=C(\C)CC/C=C(\C)CC/C=C(\C)CC/C=C(\C)CC/C=C(\C)CC/C=C(\C)CC/C=C(\C)CCC=C(C)C)=C(C)C1=O | inactive
C[N+]1(CCCCC[N+]2(C)CCCC2)CCCC1 | inactive
CCOc1ccc(NC(=S)Nc2ccc(OCC)cc2)cc1 | inactive

— PubChem BioAssay (Tox21)
